Screening results from PubChem.
Shown are actives, neighbours in structure and some others; about 3.4% of the full set was active somewhere.
LGR2 inh: inhibitors of bursicon-induced Drosophila LGR2 receptor cAMP signaling; 0.35% of 380,000 active; HEK293 LGR2, CRE-luciferase, bursicon-stimulated, 4 h; inhibition, % at 9.99 µM;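 active = drop in luminescence signal, shown as inhibition above about 50% in the replicate tests, limit read from the data, passing the limit was not always enough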;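 also: agonist challenge used bursicon conditioned medium at about half maximal strength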
EWS-Fli inh: EWS/Fli transcriptional activity inhibition; inhibition, % at 12.6 µM; A673 NR0B1-luciferase reporter, viability-normalised; 0.67% of 350,000 active;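 active = mean inhibition of at least 50% after viability correction, with every replicate also passing that limit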;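 also: firefly luciferase signal divided by Alamar Blue viability fluorescence both relative to DMSO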
PGC1a acetyl inh: PGC1a acetylation modulation, inhibitor mode; U2OS PGC1a acetylation, AlphaScreen anti-acetyl-lysine; with virally co-expressed GCN5 acetyltransferase; inhibition, % at 15.6 µM; 0.17% of 350,000 active; AID 651687;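 active = every replicate shows inhibition of at least 40%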;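 also: 0% = neutral control wells and 100% = positive control wells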
PAX8 inh HTS: lowers PAX8-driven luciferase in RMG-I cells. RMG-I TPO-luciferase reporter, SteadyGlo, 24 h. AID 652154. 1.2% of 360,000 active. inhibition, % at 12.6 µM;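 active = mean replicate inhibition at least 60% with every replicate also reaching 60%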;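 also: luciferase light reporting Pax8 driven TPO promoter activity; plate controls were median of neutral control wells for no effect and mitoxantrone controls for full effect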
Ecoli rRNA inh: inhibits bacterial ribosomal RNA function over humanized ribosomes | E. coli WT GFP vs humanized-ribosome RFP mutants, fluorescence, 24 h; stronger effect = lower value; DMSO median 0, no signal -100 | GFP signal change (wild-type ribosome), % (test concentration not listed) | 1.6% of 350,000 active | AID 720706;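 active = significant combined selectivity score with lowered wild-type GFP, culture density cut under 30%, mutant RFP and density less affected; inactive = any of these conditions unmet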
SIRT5 block: inhibitors of human sirtuin-5 desuccinylase; Q9NXA8; Purified SirT5, succinyl-peptide AMC, trypsin-coupled fluorescence; inhibition, % at 15 µM; 1.1% of 330,000 active; AID 652115; in the data active = inhibition above about 15%
Target sequence (Q9NXA8 whole entry, looked up): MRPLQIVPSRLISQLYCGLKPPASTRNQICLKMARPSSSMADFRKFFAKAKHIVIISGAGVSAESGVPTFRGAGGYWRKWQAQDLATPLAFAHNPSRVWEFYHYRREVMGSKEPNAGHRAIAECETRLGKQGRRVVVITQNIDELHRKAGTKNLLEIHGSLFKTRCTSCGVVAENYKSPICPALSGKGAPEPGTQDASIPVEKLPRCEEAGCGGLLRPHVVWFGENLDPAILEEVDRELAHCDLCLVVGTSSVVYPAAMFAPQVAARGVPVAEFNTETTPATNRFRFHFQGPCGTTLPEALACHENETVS
An asterisk follows results filed as active.

Screening Oc1cccc(C=Nc2cccc3ccccc23)c1O returned LGR2 inh -3, EWS-Fli inh 26, PAX8 inh HTS inconclusive, Ecoli rRNA inh -32* and SIRT5 block -2.
Screening COc1cccc(/C=C2/Sc3ccc(C(=O)NCCN4CCCCCC4)cc3NC2=O)c1 returned LGR2 inh -3, PGC1a acetyl inh -31, PAX8 inh HTS 97*, Ecoli rRNA inh -57 and SIRT5 block 0.
For Cc1ccc(S(=O)(=O)N2[C@@H]3CNC[C@H]2C3c2ccc(-c3cccc(C)c3)cc2)cc1 (some centres undefined) the results were LGR2 inh 17, PGC1a acetyl inh -17, Ecoli rRNA inh -59 and SIRT5 block 2.
For CC#CC[N+](C)(C)CCCCCCCCCCCC the results were LGR2 inh 12, EWS-Fli inh 26, PAX8 inh HTS 83*, Ecoli rRNA inh -59 and SIRT5 block 3.
For CC(C)(c1ccccc1)c1ccc(OCC(O)CNC2CCN(Cc3ccccc3)CC2)cc1 (centres undefined) the results were LGR2 inh 104*, EWS-Fli inh 25, PGC1a acetyl inh -3, PAX8 inh HTS 80*, Ecoli rRNA inh -56 and SIRT5 block 2.
For Cc1ccc(C(=O)NNC(=O)c2ccc3ccccc3c2O)cc1 the results were LGR2 inh -3, EWS-Fli inh 7, PGC1a acetyl inh -17, PAX8 inh HTS 9, Ecoli rRNA inh -27* and SIRT5 block -1.
For CO[C@H]1CN(C)C(=O)c2cc(NC(=O)c3ccc(F)cc3)ccc2OC[C@@H](C)N(Cc2cocn2)C[C@@H]1C the results were LGR2 inh -10, EWS-Fli inh -1, PGC1a acetyl inh -2 and Ecoli rRNA inh 1.
For CC(=O)/C=C/n1c(=S)oc2ccccc21 the results were LGR2 inh 2, PAX8 inh HTS 114* and Ecoli rRNA inh -3.
`CCOC(=O)c1c(CSC(=N)N)n(-c2ccccc2)c2cc(Br)c(OC(C)=O)cc12` gave LGR2 inh 63*, EWS-Fli inh 25, PAX8 inh HTS 8, Ecoli rRNA inh -43* and SIRT5 block -3.
CC(=O)NC(c1cccc(F)c1)c1nc(-c2cccc(C(=O)O)c2)cs1 (centres undefined) was read as LGR2 inh -43, EWS-Fli inh -45, PGC1a acetyl inh -13, PAX8 inh HTS -31, Ecoli rRNA inh -7 and SIRT5 block -1.
`C[C@@H]1CCCCO[C@H](CN(C)Cc2ccc3c(c2)OCO3)[C@@H](C)CN([C@@H](C)CO)C(=O)c2cc(NS(=O)(=O)c3ccc(Cl)cc3)ccc2O1` gave LGR2 inh 32, EWS-Fli inh inconclusive, PGC1a acetyl inh -5, PAX8 inh HTS 114*, Ecoli rRNA inh -28 and SIRT5 block 5.
For C[C@H](CO)N1C[C@H](C)[C@@H](CN(C)C)Oc2ccc(NC(=O)Nc3ccc(C(F)(F)F)cc3)cc2CC1=O the results were LGR2 inh -13, EWS-Fli inh 48, PGC1a acetyl inh 2, PAX8 inh HTS 43, Ecoli rRNA inh -2 and SIRT5 block -9.
Screening Cc1nnc(NC(=O)c2ccc3c(c2)OCO3)s1 returned LGR2 inh 4, EWS-Fli inh -77, PGC1a acetyl inh 1, PAX8 inh HTS -110, Ecoli rRNA inh 15 and SIRT5 block -2.
Screening COc1cccc(N2CCN(C(=O)c3ccc(CS(=O)c4ccc(C)cc4)o3)CC2)c1 (centres undefined) returned LGR2 inh -6, EWS-Fli inh 49, PGC1a acetyl inh -25, PAX8 inh HTS 66*, Ecoli rRNA inh -4 and SIRT5 block 0.
CCCN(C[C@H]1N[C@H](CO)[C@@H]1c1ccc(-c2cccnc2)cc1)C(C)=O was read as LGR2 inh -2, EWS-Fli inh 4, PGC1a acetyl inh -4, PAX8 inh HTS -10, Ecoli rRNA inh 0 and SIRT5 block 0.
`O=S(=O)(c1ccccc1)N1CCN(C2CCN(Cc3ccccc3)CC2)CC1` gave PGC1a acetyl inh -8.
Screening COc1ccc(C2CCCN2C(=O)Nc2ccc(C)c(C)c2)cc1OC (centres undefined) returned LGR2 inh 10, EWS-Fli inh -26, PGC1a acetyl inh -2, PAX8 inh HTS -2, Ecoli rRNA inh -8 and SIRT5 block 16*.
`C[C@H](CO)N1C[C@H](C)[C@@H](CN(C)S(=O)(=O)c2ccc(F)cc2)Oc2cc(C#Cc3ccncc3)ccc2S1(=O)=O` gave LGR2 inh -6, EWS-Fli inh -6, PGC1a acetyl inh -14, Ecoli rRNA inh -7 and SIRT5 block 1.
For C[C@H]1CN([C@@H](C)CO)S(=O)(=O)c2ccc(C#CC3CC3)cc2O[C@@H]1CN(C)C(=O)Cc1ccncc1 the results were LGR2 inh -8, EWS-Fli inh 11, PGC1a acetyl inh -14, Ecoli rRNA inh 1 and SIRT5 block 18*.
Screening COC(=O)C(CC#Cc1ccc2c(c1)[C@]1(C(=O)N2)[C@H](c2ccccc2OCCO)N2[C@H](c3ccccc3)[C@H](c3ccccc3)OC(=O)[C@H]2[C@@H]1C(=O)N1CCCCCCC1)C(=O)OC returned EWS-Fli inh 22, PGC1a acetyl inh 2, PAX8 inh HTS 14 and SIRT5 block -3.
Oc1c(C(c2ccccn2)N2CCC(Cc3ccccc3)CC2)cc(Cl)c2cccnc12 (centres undefined) was read as EWS-Fli inh 34, PAX8 inh HTS 83*, Ecoli rRNA inh -49 and SIRT5 block -2.
`COc1ccc(/C=c2\s/c(=C\C(=O)C(C)(C)C)[nH]c2=O)cc1O` gave LGR2 inh 4, EWS-Fli inh 16, PGC1a acetyl inh -14, PAX8 inh HTS 3, Ecoli rRNA inh -26* and SIRT5 block 14.
`COc1ccccc1N1CCN(C(=O)C(=O)c2c(C)[nH]c3ccccc23)CC1` gave LGR2 inh 11, PAX8 inh HTS -9, Ecoli rRNA inh -2 and SIRT5 block -1.
`Cc1ccc2nc(-c3cccc(S(=O)(=O)N4CCCC4)c3)cn2c1` gave LGR2 inh 0, PAX8 inh HTS -58, Ecoli rRNA inh -1 and SIRT5 block -5.
`COc1ccc(CC(=O)O/N=C(\N)c2ccncc2)cc1` gave LGR2 inh -10, EWS-Fli inh 10, PAX8 inh HTS -5, Ecoli rRNA inh -6 and SIRT5 block -4.
COc1ccc(CNC(=O)CNC(=O)[C@@H]2Cc3ccccc3CN2)cc1 was read as LGR2 inh -6, PGC1a acetyl inh 2, PAX8 inh HTS -1, Ecoli rRNA inh 24 and SIRT5 block -1.
